# Results taken from PubChem BioAssay (Tox21).
# Records with an inconclusive call do not appear. The source made the active and inactive calls. Calls come from the whole dose curve; as a rule, active = well fitted cell-killing curve with a large enough effect in the repeat runs; inconclusive = weak or mixed curves, or effect the other way; inactive = no such curve, though single readings can be large or run the other way.
# Assay: qHTS assay to identify small molecule antagonists of the peroxisome proliferator-activated receptor gamma (PPARg) signaling pathway - cell viability counter screen (AID 743194); note: nearly all actives have a fitted effect of over 55% in size
# Conditions: PPARg-bla HEK293H viability, CellTiter-Glo luminescence, 17 h; series mostly up to 62.6 µM
# Description: U.S. Tox21 Program National Center for Advancing Translational Sciences [NCATS] NIH Chemical Genomics Center [NCGC] U.S. Environmental Protection Agency [EPA] National Institutes of Environmental Health Sciences [NIEHS] National Toxicology Program [NTP] U.S. Food and Drug Administration [FDA] Tox21 Assay Overview: The peroxisome proliferator-activated receptors (PPARs) are lipid-activated transcription factors of the nuclear receptor superfamily with three distinct subtypes namely PPAR alpha, PPAR delta (also called PPAR beta) and PPAR gamma (PPARg). All these subtypes heterodimerize with Retinoid X receptor (RXR) and these heterodimers regulate transcription of various genes. PPAR-gamma receptor (glitazone receptor) is involved in the regulation of glucose and lipid metabolism. To identify the compounds that activate PPAR-gamma signaling, GeneBLAzer PPAR gamma UAS-bla HEK293H cell line (Invitrogen, Carlsbad, CA, USA) containing a beta-lactamase reporter gene under the control of an Upstream Activator Sequence (UAS) was used to screen the Tox21 compound library. The cytotoxicity of the Tox21 compound library against the PPARg-bla cell line was tested in parallel by measuring the cell viability using CellTiter-Glo assay in the same wells.
# Tox21 Assay Protocol Summary: PPARg-bla cells were dispensed at 3000 cells/5uL/well in 1536-well black wall/clear bottom plates using a Multidrop Combi (Thermo Fisher Scientific, Waltham, MA) dispenser. After the assay plates were incubated at 37 C and 5% CO2 for 5 h, 23 nL of compounds dissolved in DMSO, positive controls or DMSO only was transferred to the assay plate by a Pintool station (Kalypsys, San Diego, CA), followed by addition of 1ul Rosiglitazone (50 nM, final concentration in the wells). The assay plates were incubated at 37 C for 17 h, and then 1 uL of LiveBLAzerTM B/G FRET substrate was added using a Bioraptr Flying Reagent Dispenser (FRD) workstation (Beckman Coulter, Indianapolis, IN, USA). The assay plates were incubated at room temperature for 1 h and fluorescence intensity was measured by an Envision plate reader (PerkinElmer, Shelton, CT). For cell viability readout that measures cytotoxicity, 4 ul/well of CellTiter-Glo reagent was added into the assay plates using a Flying Reagent Dispenser. After 30 min incubation at room temperature, the luminescence intensity in the plates was measured using a ViewLux plate reader (PerkinElmer).
row,SMILES,outcome
1,Cc1ccc([N+](=O)[O-])cc1C,inactive
2,CCNc1nc(NC(C)C)nc(SC)n1,inactive
3,CCOP(=S)(OCC)Oc1cnc2ccccc2n1,inactive
4,Cc1cc(Cl)ccc1O,inactive
5,O=[N+]([O-])c1ccc(Oc2ccc(Cl)cc2Cl)cc1,inactive
6,c1ccc(OP(Oc2ccccc2)Oc2ccccc2)cc1,inactive
7,CC1OC(C)OC(C)O1 (stereo not given),inactive
8,CC(=O)C=C(C)C,inactive
9,COC(=O)c1ccccc1N,inactive
10,CCc1cccc(C)c1N(C(=O)CCl)C(C)COC (stereo not given),inactive
11,CCCN(CCC)N=O,inactive
12,C=CC(N)=O,inactive
13,Cc1cccc([N+](=O)[O-])c1,inactive
14,CCC12COCN1COC2,inactive
15,Cn1cc(-c2ccccc2)c(=O)c(-c2cccc(C(F)(F)F)c2)c1,inactive
16,CC(C)(C)OOC(=O)c1ccccc1,inactive
17,CCOP(OCC)OCC,inactive
18,Cc1cc(-c2cc(C)c(N)c(C)c2)cc(C)c1N,inactive
19,CCN(CC)CCO,inactive
20,CCC[N+](=O)[O-],inactive

row,SMILES,outcome
1,CC(C)(C)OOC(C)(C)C,inactive
2,O=NN1CCCC1,inactive
3,C1CN2CCN1CC2,inactive
4,CC(C)=C[C@@H]1[C@@H](C(=O)OCc2coc(Cc3ccccc3)c2)C1(C)C,inactive
5,Clc1ccccc1Cl,inactive
6,c1ccc2c(c1)oc1ccccc12,inactive
7,CCCCCOC(=O)c1ccccc1C(=O)OCCCCC,inactive
8,O=c1[nH]c2ccccc2c(=O)o1,inactive
9,COC(=O)NS(=O)(=O)c1ccc(N)cc1,inactive
10,CCCCCCCCCl,inactive
11,[N-]=[N+]=[N-],inactive
12,CC(C)OC(=O)Nc1cccc(Cl)c1,inactive
13,CCC(C)(CC)c1cc(NC(=O)c2c(OC)cccc2OC)on1,inactive
14,Clc1cccc(Cl)c1Cl,inactive
15,Nc1c(Cl)c(Cl)nc(C(=O)O)c1Cl,inactive
16,CON(C)C(=O)Nc1ccc(Cl)c(Cl)c1,inactive
17,O=C(NC(=O)c1c(F)cccc1F)Nc1cc(Cl)c(OC(F)(F)C(F)C(F)(F)F)cc1Cl (stereo not given),inactive
18,Cc1ccc(N)cc1Cl,inactive
19,Nc1ccc(Oc2ccc(N)cc2)cc1,inactive
20,COC(=O)NC(=S)Nc1ccccc1NC(=S)NC(=O)OC,inactive
